These results are taken from PubChem BioAssay (NCATS).

SMILES strings stand for the structures. Inconclusive results are not listed. A call without a number means that no potency is given here. Calls of active or inactive are those of the source. Calls come from the whole dose curve; as a rule, active = well fitted inhibition curve with a large enough effect; inconclusive = small, poorly fitted or top-dose-only effect; inactive = no such curve, though single readings can be large or run the other way. Positions of bridges follow the written chain, without caps; N, C: chain ends. Non-standard residues stand in square brackets, D forms with d. Residues, ends and D or L forms follow the SMILES beside them. ξ: configuration not given here. *: point of attachment. Octanoyl(6-Me) = CCC(C)CCCCC(=O)*; ξThr(3R) = C[C@@H](O)C(N)C(=O)O; dDab = NCC[C@@H](N)C(=O)O; Dab = NCC[C@H](N)C(=O)O
Potency is the fitted concentration of half-maximal effect.

The nature of the experiment: qHTS to identify inhibitors of the type 1 interferon - major histocompatibility complex class I in skeletal muscle: primary screen against the NCATS Mechanism Interrogation Plate v5.0 (MIPE) Libary (AID 1347411). Note: nearly all actives have a fitted effect of over 65% in size. Particulars: iHSKM cells + IFN-b, HiBiT-tagged MHC-I luminescence, 24 h; series mostly up to 45.8 µM. The method in brief:
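Immortalized human C25cl48 myoblasts with HiBit knocked into endogenous HLA-B*08:01 were stimulated with 4.0 ng/ml IFN-beta and exposed to compounds (11-point 1:3 titration, top 46 uM final) for 24 hrs at 37 C; HiBiT lytic luminescence measured.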
On the technique in general: In qHTS, concentration-response curves come from the screen itself.
As for `NC(=O)c1cccc(-c2cccc(OC(=O)NC3CCCCC3)c2)c1`, the Potency entry was “inactive”.

On to `O=C(Nc1ccc(Oc2ccnc3[nH]ccc23)c(F)c1)c1cccn(-c2ccc(F)cc2)c1=O`, for which the Potency entry is “inactive”. Regarding `CCCCCCCCCCCCc1ccc(S(=O)(=O)Nc2nncs2)cc1`, the Potency entry was “inactive”. As to `C[C@H]1COc2c(N3CCN(C)CC3)c(F)cc3c(=O)c(C(=O)O)cn1c23`, the Potency result was “inactive”. As for `O=C(O)CCCCC(CCSCc1ccccc1)SCc1ccccc1` (stereo not given), the Potency result is “inactive”. Turning to `CN(C)c1ccc2cc(C(=O)N[C@@H](CCCN=C(N)CCl)C(=O)NCc3ccccc3)ccc2c1`, the Potency is 20.8 µM (active). Take `O=C(c1ccc(F)cc1)N1CCC[C@H](c2nc(-c3ccc(F)cc3)no2)C1`: the Potency result was “inactive”. In the case of `COc1ccc(C[C@@H](C)[C@@H](C)Cc2ccc(OC)c(OC)c2)cc1OC` it was “inactive”. Consider `CC(C)[C@H](CO)Nc1nc(Nc2cccc(Cl)c2)c2ncn(C(C)C)c2n1`, for which the Potency is 16.5 µM (active).

As to `C[C@](Cc1c[nH]c2ccccc12)(NC(=O)OC1C2CC3CC(C2)CC1C3)C(=O)NC[C@H](NC(=O)CCC(=O)O)c1ccccc1` (stereo not given in full), the Potency entry is “inactive”. With `FC(F)(F)c1ccc(Nc2nc3ccc(Oc4ccnc(-c5ncc(C(F)(F)F)[nH]5)c4)cc3[nH]2)cc1`, the Potency entry was “inactive”. Turning to `N#Cc1c(C2CCNCC2)cc(-c2c(O)cccc2OCC2CC2)nc1N`, the Potency was 8.29 µM (active).

Consider `CC(=O)SCC(Cc1ccccc1)C(=O)NCC(=O)OCc1ccccc1` (stereo not given), for which the Potency entry was “inactive”. In the case of `COc1ccc(Nc2nccc(NCCO)n2)cc1` it was “inactive”. Consider `CCC(C)CCCCC(=O)N[C@@H](CCN)C(=O)NC(C(=O)N[C@H](CCN)C(=O)N[C@@H]1CCNC(=O)C([C@@H](C)O)NC(=O)[C@@H](CCN)NC(=O)[C@@H](CCN)NC(=O)[C@@H](CC(C)C)NC(=O)[C@H](Cc2ccccc2)NC(=O)[C@H](CCN)NC1=O)[C@@H](C)O` (stereo partly drawn) ({Octanoyl(6-Me)}-[Dab][ξThr(3R)][dDab][dDab][Dab]F[dL][dDab][dDab][ξThr(3R)]; lactam 4-C), for which the Potency entry was “inactive”. Regarding `COc1cc(C[C@@H](CO)[C@H](CO)Cc2ccc(O)c(OC)c2)ccc1O`, the Potency entry is “inactive”. For the molecule `Cc1cnc(Nc2ccc(N3CCN(C)CC3)cc2)nc1Nc1cccc(S(=O)(=O)NC(C)(C)C)c1`, the Potency is 11.7 µM (active). On to `CCCNS(=O)(=O)Nc1ncnc(OCCOc2ncc(Br)cn2)c1-c1ccc(Br)cc1`, for which the Potency result is “inactive”. Turning to `CC(C)Oc1ccc(C(=O)N[C@H](CNC(=O)CN(C)C)Cc2ccc(-c3cn4cccc([C@H](C)O)c4n3)cc2)cc1Cl`, the Potency entry was “inactive”. Regarding `Cc1cnc(Nc2ccc(CN3CCOCC3)cc2)nc1Nc1cccc(S(=O)(=O)NC(C)(C)C)c1`, the Potency is 2.94 µM (active).

`COc1cc(O)c2c(c1)C1OC1C[C@H](O)[C@H](O)C(=O)C=CC[C@H](C)OC2=O` (stereo not given in full): the Potency was 13.1 µM (active).

Take `CCCCCCCN(CC)CCCC(O)c1ccc(NS(C)(=O)=O)cc1` (stereo not given): the Potency result was “inactive”. With `Cc1ccc2nc(NCCN)c3ncc(C)n3c2c1`, the Potency is 4.66 µM (active). Take `CCOC(=O)C1=C(C)NC(=S)NC1c1cccc(O)c1` (stereo not given): the Potency result is “inactive”. As for `CN(CC(=O)N(Cc1ccc(C2CCCCC2)cc1)c1ccc(C(=O)O)c(O)c1)S(=O)(=O)c1c(F)c(F)c(F)c(F)c1F`, the Potency result is “inactive”. In the case of `Oc1cc(-c2nc(-c3ccccc3)[nH]c2-c2ccncc2)ccc1Cl` it was 16.5 µM (active); in that of `OC[C@@H](O)[C@@H](O)[C@H](O)[C@@H](O)CO`, “inactive”; in that of `CCOC(=O)[C@@H](N)Cc1ccc(-c2cc(O[C@H](c3ccc(Cl)cc3-n3ccc(C)n3)C(F)(F)F)nc(N)n2)cc1`, 9.3 µM (active). As to `CC1=C(C(=O)Nc2cc3cn[nH]c3cc2F)C(c2ccc(Cl)cc2F)N=C(c2ccnc(Cl)c2)N1` (stereo not given), the Potency entry is “inactive”. `CCOC(=O)C=C[C@H](C[C@@H]1CCNC1=O)NC(=O)[C@@H](CC(=O)[C@@H](NC(=O)c1cc(C)on1)C(C)C)Cc1ccc(F)cc1`: the Potency result is “inactive”.
